A selection: hits, their analogues and other compounds. The true share with any hit is near 27%.
EphB4 antag = EphB4-ephrin-B2 interaction antagonists, primary screen, biochemical, TNYL-RAW peptide probe, fluorescence polarization | Ephrin type-B receptor 4 (Homo sapiens), P54760 | EphB4 LBD / TNYL-RAW-Alexa532 peptide | inhibition, % at 7 µM | hit rate 0.15% among 97,000;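 active means inhibition above the screen-wide mean inhibition plus 3 SD, cut at about 15% in these data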;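 further: 0% = DMSO wells and 100% = excess unlabeled TNYL-RAW peptide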
Target sequence (P54760 whole entry, looked up, the tested form may be a part): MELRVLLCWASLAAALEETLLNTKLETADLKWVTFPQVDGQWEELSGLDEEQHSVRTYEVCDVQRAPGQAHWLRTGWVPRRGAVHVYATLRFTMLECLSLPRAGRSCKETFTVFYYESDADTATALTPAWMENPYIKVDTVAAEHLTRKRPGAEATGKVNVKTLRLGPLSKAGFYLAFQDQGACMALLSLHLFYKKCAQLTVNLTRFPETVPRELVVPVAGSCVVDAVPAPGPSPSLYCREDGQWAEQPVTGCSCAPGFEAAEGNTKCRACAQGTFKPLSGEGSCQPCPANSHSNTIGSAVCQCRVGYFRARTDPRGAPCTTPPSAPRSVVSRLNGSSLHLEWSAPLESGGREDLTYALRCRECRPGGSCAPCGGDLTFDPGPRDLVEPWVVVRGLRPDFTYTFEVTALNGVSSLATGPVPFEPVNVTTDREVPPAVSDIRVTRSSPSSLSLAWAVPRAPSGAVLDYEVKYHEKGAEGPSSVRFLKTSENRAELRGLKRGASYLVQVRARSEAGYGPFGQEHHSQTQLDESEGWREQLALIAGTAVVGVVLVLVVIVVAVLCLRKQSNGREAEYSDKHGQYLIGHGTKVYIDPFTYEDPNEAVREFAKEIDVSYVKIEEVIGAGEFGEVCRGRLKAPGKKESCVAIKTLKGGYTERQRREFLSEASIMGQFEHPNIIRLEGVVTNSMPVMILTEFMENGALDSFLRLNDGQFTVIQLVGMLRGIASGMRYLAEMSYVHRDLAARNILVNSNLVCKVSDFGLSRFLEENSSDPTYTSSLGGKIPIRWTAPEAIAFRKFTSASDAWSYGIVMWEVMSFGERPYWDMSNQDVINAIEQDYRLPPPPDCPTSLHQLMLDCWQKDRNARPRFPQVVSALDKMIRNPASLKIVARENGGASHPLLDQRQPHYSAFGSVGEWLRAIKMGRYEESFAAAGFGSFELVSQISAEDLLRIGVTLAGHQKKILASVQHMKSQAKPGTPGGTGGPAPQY
CYP2C9 activ = human CYP2C9 activators, primary screen, biochemical, luminescence; Cytochrome P450 2C9 (Homo sapiens), P11712; recombinant CYP2C9, luciferin-H conversion; stronger effect = higher value; factor 1 = untreated enzyme, 0 = blocked; activation factor at 5 µM; hit rate 1.4% among 96,000; AID 1024, 2008;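 active means activation factor of 2 or more for CYP2C9 at a 5 µM dose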;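 further: 0 = sulfaphenazole-blocked wells and 1 = vehicle-only wells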
CYP2C19 activ = human CYP2C19 activators, primary screen, biochemical, luminescence | 96,000 tested, under 10 active | activation factor at 5 µM | recombinant CYP2C19, luciferin-H EGE luminescence; stronger effect = higher value; 0 = fully inhibited enzyme, 1 = untreated enzyme | Cytochrome P450 2C19 (Homo sapiens), P33261;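 active means activation factor of at least 2 at 5 µM in the primary screen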;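 further: 0 = wells with 2.5 mM tranylcypromine and 1 = vehicle-only wells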
CYP2C19 inhib = blockers of cytochrome P450 2C19 activity – biochemical, luminescence, ADME assay, primary screen; inhibition, % at 5 µM; AID 778, 2007; CYP2C19 Supersomes, luciferin-H EGE luminescence, 30 min; P33261; hit rate 21% among 96,000;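 active means CYP2C19 inhibition above a set limit at 5 µM in the primary screen, cut at about 50% in these data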;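 further: plate controls were negative control wells for no effect and 2.5 mM tranylcypromine positive control for full effect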
CYP2C9 inh = blockers of cytochrome P450 2C9 activity – biochemical, luminescence, ADME assay, primary screen; hit rate 20% among 96,000; inhibition, % at 5 µM; CYP2C9 Supersomes, luciferin-H conversion; P11712; AID 777, 2007;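 active means blocking of liver enzyme CYP2C9 beyond about 50% at 5 µM, limit read from the data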
Numbers without * were called inactive; nt = no result shown.

SMILES	EphB4 antag	CYP2C9 activ	CYP2C19 activ	CYP2C19 inhib	CYP2C9 inh
Cc1ccc(S(=O)(=O)Cc2c(C)noc2C)cc1	3.5	0.9	0	100.0*	11.1
Brc1ccc(-c2cn3nc4c(nc3n2)CCCC4)cc1	5.0	0.8	0.6	38.2	18.6
CC(CC1CC(C)(C)OC1=O)C(=O)Nc1nncs1 (stereo not given)	-7.8	1.1	0.8	18.4	-7.0
O=C(Nc1ccc(F)cc1)c1cccc2c1C(=O)N(Cc1ccccn1)C2	-6.0	0.7	0.9	13.9	33.5
CN(C)S(=O)(=O)N(CC(=O)Nc1ccccc1F)c1ccccc1	-2.1	nt	nt	nt	nt
Cn1nnc(NC(=O)COc2ccc(C3CCCCC3)cc2)n1	-6.1	0.5	0.6	39.0	52.8*
O=C(Cc1cccs1)Nc1ccc(-c2nnn(CC(=O)N3CCOCC3)n2)cc1	-4.5	1	1.1	-10.1	3.5
CCS(=O)(=O)N1CCC(C(=O)NCCCN2CCN(c3ccccc3F)CC2)CC1	-4.7	0.9	1	-4.4	7.1
Brc1ccc(-c2nn3c(-c4ccncc4)nnc3s2)o1	nt	0.8	0.3	68.8*	15.5
O=C(Nc1ccc(-n2cnnn2)cc1)C1CCCCC1	-7.1	0.7	0.7	32.7	30.7
CCOC(=O)N1CCC(NC(=O)C2CCN(S(=O)(=O)c3cnc[nH]3)CC2)CC1	nt	1.1	1	0.7	-8.2
CC1(C)Cc2c(c(N3CCCC3)[nH]c(=S)c2C#N)CO1	-6.4	1.1	1.1	-12.1	-5.5
Cc1ccc(NCCC(=O)c2ccc(Br)cc2)cc1	0.6	0.8	0.2	78.7*	16.3
c1ccc(CN2CCN(c3nc(-c4ccccc4)nc(-n4ccnc4)n3)CC2)cc1	-0.7	0.4	0.7	34.3	57.2*
COCCNC(=O)CN(CCc1ccccc1)S(=O)(=O)c1ccc(OC)cc1	7.0	1.1	0.4	59.7*	-12.1
CC(=O)NCCn1c(SCc2ccc(C)cc2C)nc2ccccc2c1=O	2.6	0	0	98.1*	98.5*
CC(C)(C)NS(=O)(=O)c1ccc(OCC(=O)NCCC2=CCCCC2)cc1	1.9	0.2	0.1	85.1*	84.4*
Cc1ccc(C)c(-n2nnnc2Sc2nnnn2-c2ccccc2)c1	0.9	nt	nt	nt	nt
COC(=O)C1CCN(C(=O)N2CCOCC2)CC1	5.4	1	0.9	13.1	4.9
Cc1noc(/C=C/c2ccco2)c1S(=O)(=O)N1CCC(C(=O)N2CCc3ccccc3C2)CC1	-4.7	0.3	0.6	35.2	73.2*
O=C(NC(=S)Nc1cccc(Cl)c1N1CCCC1)c1ccc(-c2cccc([N+](=O)[O-])c2)o1	7.7	1	1	-1.2	2.3
Cn1c(C(=O)NC2CCCCC2)cc2sccc21	-0.1	0.8	0.4	55.1*	17.5
C=CCOC(=O)C1=C(C)OC(N)=C(C#N)C1c1ccccc1F (stereo not given)	2.8	0.4	0.2	80.6*	56.5*
O=c1c2cc(N3CCOCC3)ccc2[nH]c(=S)n1Cc1ccco1	nt	0.5	0.7	28.1	53.0*
O=C(c1ccc(Cl)cc1)c1cn[nH]c1-c1ccccc1O	-5.8	0.1	0	95.2*	86.5*
SMILES	EphB4 antag	CYP2C9 activ	CYP2C19 activ	CYP2C19 inhib	CYP2C9 inh
COc1ccc(-n2c(SC)nc(O)c(Cc3ccccc3)c2=O)cc1	1.3	1	1.1	-12.6	-4.9
CC(=O)Nc1ccc(S(=O)(=O)N(C)CC(=O)OCC(=O)N2CCc3ccccc32)cc1	-2.3	0.6	0.8	21.2	36.4
O=C(c1cccs1)[C@@H]1[C@@H]2C(=O)N(Cc3ccc4c(c3)OCO4)C(=O)[C@@H]2C2c3ccccc3C=CN21 (stereo not given in full)	-2.1	0.4	0.7	30.1	63.9*
CCCCCNc1nc(N2CCCC2)c2c(c1C#N)CCN(C)C2	1.8	0.7	0.7	29.3	29.8
CC(O)c1nc2ccccc2n1Cc1nnc(-c2ccc(Cl)cc2)o1 (stereo not given)	0.2	0.7	0.3	66.4*	33.8
Cc1ccc(-n2nc(C)c3c2OC(N)=C(C#N)C3c2ccc(C)o2)cc1 (stereo not given)	7.4	nt	nt	nt	nt
O=c1c2cc(N3CCOCC3)ccc2[nH]c(=S)n1Cc1cccc(Cl)c1	-3.1	1	1.1	-5.0	1.5
COc1ccc(NC(=O)C=C(C)C)cc1Cl	-2.2	0.9	0.4	58.2*	13.6
CCN(CC)C(=O)Cn1cnc2sc(C(=O)Nc3cc(OC)c(OC)c(OC)c3)c(C)c2c1=O	-4.5	0.1	0.2	79.3*	92.4*
CCCS(=O)(=O)N1CCN(S(=O)(=O)c2ccccc2)CC1	-4.1	0.4	0.4	60.6*	56.0*
Cn1nnnc1SCC(=O)Nc1nc(-c2ccccc2)c(-c2ccccc2)o1	-7.6	1.1	1	-1.3	-6.7
COc1ccc(C(=O)/C=C/Nc2ccc([N+](=O)[O-])cc2C)c(OC)c1	0.8	1.1	0.7	31.2	-10.2
COc1ccc(NC(=O)CSc2nnc(CCC(=O)Nc3ccc(C)c(Cl)c3)n2C)cc1	-4.3	0.3	0.9	12.0	65.5*
Cc1ccc(-c2c(C)n([O-])c3c([n+]2=O)CCCC3)o1	7.4	0.9	0.8	19.1	14.1
COc1ccc(C)c2sc(N3CCCC3)nc12	-9.2	1.1	1	-2.5	-7.6
Cc1ccc(OCCSc2nnc(-c3ccncc3)n2C)cc1	1.5	0.6	0.1	92.7*	42.9
CC(=O)C1=C(C)Nc2ncnn2C1c1ccc(Cl)cc1 (stereo not given)	4.4	0.4	0.4	63.8*	59.3*
CC(=O)CC(=O)NC(=NC1CCCCC1)Nc1nc(C)cc(C)n1	-6.1	0.8	0.9	13.6	20.0
C1CCC(c2nn3c(-c4n[nH]c5c4CCC5)nnc3s2)CC1	-1.3	0.7	0.1	87.2*	31.7
CCOC(=O)C1=C(C)N=C2SC(C)C(=O)N2C1c1ccc(OCC)c(OCC)c1 (stereo not given)	0.5	0.4	0.5	54.5*	60.9*
O=C(CN1CCSCC1)N/N=C/c1ccccc1F	-1.7	0.7	0.6	44.1	34.4
O=C(c1ccc(-c2ccccc2)cc1)c1ccccc1C(=O)N1CCOCC1	-0.8	0.6	0.7	33.7	37.0
COc1cccc(CNc2ccc(F)c(Cl)c2)c1OC	1.6	0.9	0.5	46.7	10.2
CCOC(=O)c1c(C)n(C)c2ccc(OCC(O)CN3C(=O)c4ccccc4S3(=O)=O)cc12 (stereo not given)	7.0	0.3	0.6	43.0	73.2*
COCCn1c(-c2ccsc2)nc2c1c(=O)[nH]c(=O)n2CC(C)C	0.9	1.1	0.4	55.3*	-6.6
Cn1cccc1-c1nc2ccc(NC(=O)c3ccccc3)cc2[nH]1	2.8	0.3	0.2	78.5*	68.0*
COc1ccc(OC(=O)c2ccncc2)cc1	-2.2	0.4	0.2	77.3*	57.2*
COc1cc(C)nc(OCCNC(=O)COc2ccc(Cl)cc2Cl)n1	1.4	0.4	0.3	73.4*	62.7*

Assay outcomes deposited in PubChem BioAssay by several laboratories.
